# High-throughput results (PubChem)
# Tau ThT inhib: qHTS for Inhibitors of Tau Fibril Formation, Thioflavin T Binding | Microtubule-associated protein tau (Homo sapiens), P10636 | recombinant tau K18 P301L, heparin-induced fibrillization, ThT fluorescence | Potency, µM (top dose mostly 57.4 µM), for the others: top-dose activity, negative = inhibition, actives largely listed as inhibitors | 2.1% of 270,000 active; also: nearly all actives have a fitted effect of over 55% in size
# Target sequence (P10636 561-689 P618L limits assumed): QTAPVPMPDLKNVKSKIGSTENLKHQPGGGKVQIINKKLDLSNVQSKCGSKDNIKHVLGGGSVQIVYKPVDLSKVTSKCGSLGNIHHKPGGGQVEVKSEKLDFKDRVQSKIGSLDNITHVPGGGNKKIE
#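 Recombinant human tau K18 fragment […] carrying P301L, 15 uM unlabeled plus 0.24 uM Alexa 594-labeled, was fibrillized with 20 uM heparin in 100 mM sodium acetate pH 7 for 6 hr at 37 C; 30 uM ThT fluorescence read after 1 hr.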
# Tau FP inhib: qHTS for Inhibitors of Tau Fibril Formation, Fluorescence Polarization; K18 P301L tau heparin fibrillization, Alexa594 FP, 6 h; Potency, µM (highest dose often 57.7 µM), inactives show at the top dose activity, negative = inhibition, hits mostly inhibitors; 0.39% of 280,000 active; also: nearly all actives have a fitted effect of over 55% in size
#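 FP of Alexa 594-tau after heparin (20 uM) induction. Substrate: human K18 P301L, 15 uM unlabeled, 0.24 uM labeled. Buffer 100 mM sodium acetate pH 7. 6 hr, 37 C.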
# RORgamma inh: qHTS for inhibitors of ROR gamma transcriptional activity | Nuclear receptor ROR-gamma (Mus musculus), P51450 | Drosophila S2 Gal4-RORgamma UAS-luciferase reporter, 20 h | Potency, µM (doses to about 53.6 µM), for the others: at the top dose activity change, negative = inhibition, usual class: inhibitors | 5.4% of 310,000 active; also: nearly all actives have a fitted effect of over 60% in size
# Target sequence (P51450 whole entry, looked up, the tested form may be a part): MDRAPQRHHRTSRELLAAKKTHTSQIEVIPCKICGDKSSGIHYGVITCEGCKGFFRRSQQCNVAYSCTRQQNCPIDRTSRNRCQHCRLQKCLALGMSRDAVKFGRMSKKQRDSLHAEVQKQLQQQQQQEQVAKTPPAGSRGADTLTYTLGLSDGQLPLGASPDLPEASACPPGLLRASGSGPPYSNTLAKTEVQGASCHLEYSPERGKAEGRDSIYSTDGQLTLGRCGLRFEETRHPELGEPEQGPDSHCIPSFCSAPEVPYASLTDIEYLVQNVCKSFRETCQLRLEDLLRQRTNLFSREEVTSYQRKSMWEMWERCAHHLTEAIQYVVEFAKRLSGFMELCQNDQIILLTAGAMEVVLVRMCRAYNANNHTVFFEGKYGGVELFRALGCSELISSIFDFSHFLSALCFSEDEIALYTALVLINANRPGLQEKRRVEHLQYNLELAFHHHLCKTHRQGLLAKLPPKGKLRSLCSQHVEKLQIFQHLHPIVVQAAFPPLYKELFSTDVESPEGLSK
#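 Drosophila S2 cells stably expressing Gal4-DBD/mouse RORγ fusion under metallothionein promoter plus UAS-luciferase; compound 1 h, then 700 uM CuSO4 induction for 20 h at ambient temperature; inhibition read as reduced luminescence.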
# Tau fluor cs: Counterscreen qHTS for Inhibitors of Tau Fibril Formation, Fluorescence Polarization. 0.93% of 280,000 active. AID 1463, 2008. tau K18 P301L (four-repeat tau fragment) Alexa594 fluorescence, heparin fibrillization. Potency, µM (doses to about 57.7 µM), for the others: at the highest dose activity change, negative = decrease; also: nearly all actives have a fitted effect of over 55% in size
#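 Human K18 P301L tau (15 uM unlabeled plus 0.24 uM Alexa 594-labeled, final) in 100 mM sodium acetate pH 7 was mixed with compound and 20 uM heparin and incubated 6 hr at 37 C.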
# Gal4-VP16 FLuc: VP16 counterscreen qHTS for inhibitors of ROR gamma transcriptional activity. Drosophila S2 Gal4-VP16 UAS-luciferase, luminescence, 20 h. Potency, µM (titrated, usually from 53.6 µM), for inactives: at the highest dose activity, negative = inhibition, hits mostly inhibitors. 3.5% of 310,000 active. AID 2546, 2010;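 also: Gal4-VP16 expression switched on by copper sulfate through the metallothionein promoter; nearly all actives have a fitted effect of over 50% in size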
# Active calls of the source: *; ? = inconclusive; · = no result shown; [ ] = dose if it differs, or a comment. This is a sample that favours compounds with a hit; in the whole collection about 7.3% have one here. Calls follow the shape of the dose curve; as a rule, active = well fitted curve in the direction sought with a large enough effect; inconclusive = small, poorly fitted or top-dose-only effect, or another doubt; inactive = no such curve, though single readings can be large; an effect the other way counts as inactive or inconclusive. % is scaled to controls: 0 for no effect and ±100 for the full control effect; potency is read from the fitted curve at half-maximal effect.
SMILES,Tau ThT inhib,Tau FP inhib,RORgamma inh,Tau fluor cs,Gal4-VP16 FLuc
CCCN1C(=O)/C(=C\c2nc3ccccc3c(=O)[nH]2)c2ccccc21,22µM*,1%,-3%,-20%,-8%
C=CCc1cccc(/C=N/NC(=O)CCCNc2ccc(C)cc2)c1O,?,11%,1µM*,11µM*[quencher],2µM*
Cc1csc(NC(=O)CSc2nnc(-c3cc(C)on3)o2)n1,-14%,-2%,14µM*,0%,14µM*
COc1cccc(/C=N/NC(=S)NC2CC3CCC2C3)c1OC (centres undefined),-10%,?,1.6µM*,-21%,2.8µM*
CN(C)c1ccc(S(=O)(=O)NCC(=O)OCC(=O)Nc2cc(Cl)cc(Cl)c2)cc1[N+](=O)[O-],28µM*,?,41%,?,1%
CCn1c(COc2ccccc2C)nc2ccccc21,-10%,3%,?,-7%,?
N=C1C(c2ccccc2)=C(O)CN1c1cccc(S(=O)(=O)NCc2ccco2)c1,4%,1%,31%,1%,3%
COc1ccc(N2CCc3c(C)nc4c(OC)cc(OC)cc4c32)cc1,-6%,-3%,-30%,-5%,-14%
Cc1ccc(CNC(=O)C(C(C)C)N2Cc3ccccc3C2=O)cc1 (centres undefined),-2%,0%,·,-4%,·
CC1CCC2(CC1)Nc1ccccc1C(=O)N2c1ccccc1 (centres undefined),-9%,1%,?,-16%,13%
O=C(CCl)N1c2ccccc2SCC1c1ccccc1 (centres undefined),·,·,11µM*,·,14µM*
CNC(=O)[C@H](C)/C=C(\c1cccnc1)C(NC(=O)OCc1ccccc1)c1ccc(C(=O)OC)cc1 (some centres undefined),-8%,6%,-3%,-2%,0%
COC(=O)[C@@]1(Cc2ccc(OC)cc2)[C@H]2c3cc(C(=O)N4CCCC4)n(CCc4c[nH]c5cc(F)ccc45)c3C[C@H]2CN1C(=O)c1ccccc1,?,-1%,24%,-23%,1%
O=C(Nc1ccc(-c2nc3ccccc3s2)cc1)C1=COCCO1,-4%,-7%,2µM*,0%,4.5µM*
CC(=O)Oc1ccc2oc(/C=C/N(C)C)c([N+](=O)[O-])c2c1,28µM*,10%,-17%,-16%,-4%
CCc1nc(Nc2ccccc2)c2oc3ccccc3c2n1,-9%,-14%,-36%,-27%,4%
COc1ccc(O)c(/C=N\NC(=O)CCn2nnc3ccccc32)c1,?,1%,8.9µM*,-19%,2.8µM*
O=C(Nc1nc(-c2nc3ccccc3s2)cs1)C1CC1,7%,-3%,5.6µM*,-21%,?
COc1ccc(NC(=S)N2CCC(Cc3ccccc3)CC2)cc1,·,·,8.9µM*,·,?
Cc1ccc2c(c1)C1C=CCC1C(C(=O)O)N2 (centres undefined),14µM*,?,-11%,?,-7%
CC1=NOC(=O)/C1=C\c1ccc(-c2ccccc2Br)o1,?,-11%,25%,-30%,0%
CCOc1ccc(S(=O)(=O)NCc2cccn2Cc2cccc(C)c2)cc1,6%,5%,·,-3%,·
C=C(C)COc1ccc(-c2nc(N)nc(C)c2Oc2ccccc2OC)c(O)c1,-12%,-3%,23%,?,-5%
CCN(C(=O)CSc1nc2n[nH]c(C)c2c(=N)n1-c1ccc(Cl)c(C)c1)c1cccc(C)c1,·,·,13µM*,·,?
CC(=O)Nc1ccc(SCC(=O)N2CCN(S(=O)(=O)c3ccccc3)CC2)cc1,·,·,3%,·,1%
SMILES,Tau ThT inhib,Tau FP inhib,RORgamma inh,Tau fluor cs,Gal4-VP16 FLuc
COc1ccccc1N=Nc1ccc(O)c2ncccc12,·,·,2.8µM*,·,3.2µM*
FC(F)(F)c1ccccc1NC(=S)N/N=C1\CC2CC=CC12 (centres undefined),6%,-1%,0.5µM*,-5%,14µM*
Cc1ccc(C)c(Cn2cnc3ccccc3c2=O)c1,0%,-9%,·,-11%,·
COCCNC(=S)N(CCc1c(C)[nH]c2ccc(Cl)cc12)Cc1cccs1,-17%,9%,?,8.9µM*[quencher],?
CNC(=S)N/N=C/c1cccc(OCc2ccccc2F)c1,-5%,-13%,2.2µM*,-25%,4.5µM*
CCOc1ccc(C(=O)NCc2ccc3c(c2)CCN3C(=O)c2ccc(C)cc2)cc1OCC,-9%,8%,·,-11%,·
NC(=O)c1ccc(N=Nc2c(-c3ccccc3)[nH]n(-c3ccccc3)c2=O)cc1,?,15%,6%,?,7%
Cc1ccc(NC(=S)NNC(=O)Nc2ccccc2)cc1,?,6%,?,-17%,-12%
COc1ccc(C(=O)OC(C(=O)c2ccc(C)cc2)c2ccccc2)cc1 (centres undefined),13%,-6%,25%,-17%,-1%
Cc1nn2c(NCCN3CCOCC3)c3c(nc2c1-c1ccccc1)CCCC3,-9%,9%,1.6µM*,-16%,3.5µM*
CSc1nncc(/C(C)=N/O)n1,7%,3%,9%,20%,0%
CCOc1ccc(C2C(C(=O)c3ccc(C)o3)=C(O)C(=O)N2c2nc(C)c(C(=O)OC)s2)cc1 (centres undefined),·,·,1.1µM*,·,-26%
Oc1ccc2ccccc2c1C1Nc2cccc3cccc(c23)N1,28µM*,-2%,?,14µM*[quencher],?
OCCCc1ccccc1,·,·,0%,·,-1%
O=C(Cn1sc2ccccc2c1=O)NC12CC3CC(CC(C3)C1)C2,16µM*,20µM*,3.5µM*,-28%,0.5µM*
Cn1nnnc1SCC(=O)Nc1nc(-c2ccccc2)c(-c2ccccc2)o1,-8%,5%,10µM*,-25%,?
Cc1cccc(NC(=O)/C(C#N)=C/c2ccc(Cl)cc2)n1,·,·,16%,·,2%
Cc1ccccc1Cn1c(=O)n(CCc2ccccc2)c(=O)c2c(C)c(C)sc21,-7%,-7%,·,-18%,·
CC(NC(=S)Nc1ccc(F)cc1)c1ccccc1 (centres undefined),·,·,7.1µM*,·,7.9µM*
CCOC(=O)c1[nH]c(C)c(CCC(=O)NCc2ccc(C)cc2)c1C,-5%,6%,·,-2%,·
CC(=O)[C@H](CC(C)C)NC(=O)[C@@H](CC(C)C)NC(=O)[C@H](CC(C)C)NC(=O)OCc1ccccc1,-15%,-2%,?,-8%,-9%
CCn1c([N+](=O)[O-])nc2c1c(=O)[nH]c(=O)n2C,-15%,-10%,0.56µM*,5%,18µM*
